NRP1-CendR mod: alters CendR peptide binding to human NRP-1; FAM-RPARPAR peptide binding to NRP-1, fluorescence polarization; AID 602438; 0.85% of 360,000 active; inhibition, % at 25 µM;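 active = inhibition or corrected inhibition above about 18%, plus a signal ratio from 0.5 to 1.5, limit read from the data, passing the limit was not always enough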
ATG4B inhibitor: inhibitors of human ATG4B cysteine protease; Q9Y4P1; ATG4B cleavage of LC3-PLA2, NBD-HPC fluorescence, 1 h; inhibition, % at 8.33 µM; 0.51% of 340,000 active; in the data active = inhibition above about 40%
Target sequence (Q9Y4P1 whole entry, looked up): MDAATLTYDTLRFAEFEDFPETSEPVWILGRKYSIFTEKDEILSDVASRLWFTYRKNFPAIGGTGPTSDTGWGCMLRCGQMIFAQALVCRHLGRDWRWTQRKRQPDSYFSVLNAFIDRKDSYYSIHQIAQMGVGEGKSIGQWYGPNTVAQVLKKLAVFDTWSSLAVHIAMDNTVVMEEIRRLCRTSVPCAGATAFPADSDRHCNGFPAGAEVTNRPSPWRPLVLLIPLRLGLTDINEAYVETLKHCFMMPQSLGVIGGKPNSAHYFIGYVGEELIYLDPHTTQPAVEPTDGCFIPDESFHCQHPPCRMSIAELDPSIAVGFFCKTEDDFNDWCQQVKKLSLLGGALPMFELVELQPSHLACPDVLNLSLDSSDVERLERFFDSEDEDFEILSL
MPTP block: inhibitors of mitochondrial permeability transition pore | isolated mouse mitochondria, Ca2+ swelling absorbance, 30 min | inhibition, % at 10 µM | 1.4% of 360,000 active;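 active = inhibition of 50% or more, scaled per plate between neutral and stimulator controls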;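 note: 0% = DMSO wells given calcium and 100% = 1 mM EGTA wells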
F508del corr: CFTR F508del correction in bronchial cells; CFBE cells, YFP halide quenching; stimulated with forskolin plus potentiator P3; % fluorescence drop versus neutral controls; activity (quench increase), % at 7.58 µM; 0.36% of 350,000 active; AID 720511;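 active = mean added fluorescence quench of at least 8% versus neutral control, with both replicates also reaching 8%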;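 note: cells transiently co-express mutant CFTR-F508del with the halide-sensitive YFP; corrector assay measuring rescue of mutant channel to the surface after 24 h compound exposure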
SKN-1 inh: inhibitors of C. elegans SKN-1. C. elegans VP596 Pgst-4::GFP/RFP ratio, acrylamide-induced, 24 h. inhibition, % at 21.8 µM. 0.49% of 360,000 active;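 active = interference check ratio from 0.5 to 1.5 plus GFP to RFP signal ratio inhibition reaching or exceeding a fixed threshold, cut at about 30% in these data, passing the limit was not always enough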
Rh123 counter: Rhodamine 123 counter-screen of mitochondrial pore hits; shares compounds with MPTP block; isolated mitochondria, membrane potential, Rhodamine 123 fluorescence; inhibition, % at 10 µM; 78% of 5,000 active; AID 624504; in the data active = inhibition above about 22%;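 note: 0% = DMSO vehicle and 100% = positive control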
* marks the source's active call; other numbers are inactive results; x = no result shown. Shown are actives, neighbours in structure and some others; about 2.7% of the full set was active somewhere.

SMILES	NRP1-CendR mod	ATG4B inhibitor	MPTP block	F508del corr	SKN-1 inh	Rh123 counter
Cc1ccc(OCC(=O)Nc2ccncc2)c(C)c1	4	5	73*	-4	-25	48*
COc1ccc(S(=O)(=O)N(C)C[C@@H]2Oc3c(NC(=O)Nc4ccc5c(c4)OCO5)cccc3C(=O)N([C@H](C)CO)C[C@@H]2C)cc1	x	x	x	-3	x	x
Cc1ccc(C)c(OCC(=O)Nc2nonc2NC(=O)COc2cc(C)ccc2C)c1	-1	-19	90*	x	-7	84*
CC1=C([N+](=O)[O-])C(c2cccc(Br)c2)C2=C(N1)c1ccccc1C2=O (stereo not given)	-16	27	85*	x	-3	58*
Cc1cc(/C=N/n2cnnc2)c(C)n1-c1ccc(OCc2ccc(F)cc2)cc1	1	19	99*	x	7	93*
Cc1ccc(-c2csc3ncnc(NS(=O)(=O)c4ccc(Cl)cc4)c23)cc1	-9	14	85*	x	0	63*
CC(C)(C)c1ccc(OCC(=O)Nc2ccncc2)cc1	2	-4	105*	1	7	74*
C[C@H]1CN([C@@H](C)CO)S(=O)(=O)c2ccc(C#Cc3ccccc3)cc2O[C@@H]1CN(C)C(=O)Nc1ccc2c(c1)OCO2	x	x	x	2	x	x
CNC(=O)Nc1ccc(Cl)cc1	10	1	96*	x	-15	91*
O=C(CNc1ccc(C(F)(F)F)cc1)Nc1cccc(S(=O)(=O)N2CCCCC2)c1	-3	x	66*	1	10	90*
C/C(O)=C/c1nc2ccccc2[nH]c1=O	-1	5	-2	-1	-6	x
C[C@@H]1CN([C@@H](C)CO)C(=O)c2cc(NS(=O)(=O)c3ccccc3)ccc2O[C@@H](C)CCCCO[C@H]1CN(C)C(=O)Cc1ccccc1	x	x	x	1	x	x
CCOC(=O)c1c(-c2ccccc2)csc1NC(=O)CCN1C(=O)c2ccccc2C1=O	-5	6	1	-1	6	x
CCOc1ccc(-n2c(C)c(C(C)=O)c3cc(OCC(N)=O)ccc32)cc1	1	36	-3	x	-8	x
Cc1cc(C)cc(OCC(O)CN2CCC(CN3C(=O)c4cccc5cccc(c45)C3=O)CC2)c1 (stereo not given)	-5	-18	98*	7	-3	100*
CCOC(=O)C1=CN(CC)S(=O)(=O)NC1c1ccc(C(F)(F)F)cc1 (stereo not given)	5	6	1	2	-1	x
CN1\C(=C/C=C/C=C/C=[N+](C)C)C(C)(C)c2ccccc21	-261	11	112*	4	90	59*
COC(=O)c1sccc1N/N=C/c1cccc(OC)c1O	6	-12	1	x	12	x
S=C(Nc1ccc(Oc2ccccc2)cc1)N1CCN(c2ccccn2)CC1	1	-3	80*	-1	-1	79*
Cc1ccc(NS(=O)(=O)c2ccc3c(c2)C(=O)c2ccccc2C3=O)c(C)c1	0	11	82*	x	1	72*
COc1ccc(N2CCN(C(CNC(=O)c3ccc4c(c3)OCO4)c3cccnc3)CC2)cc1 (stereo not given)	4	-4	-7	x	-9	x
COCC(=O)Nc1ccc2c(c1)C(=O)N(C)C[C@@H](OC)[C@H](C)CN(CCc1ccccc1)[C@@H](C)CO2	x	x	x	-1	x	x
CSc1cccc(NC(C)=O)c1	-3	4	0	x	6	x
Cn1ccc(-c2ccccc2)n1	9	-5	0	3	-2	x
Cc1ccc(-c2cnc3c(c2)C(=O)N([C@H](C)CO)C[C@@H](C)[C@@H](CN(C)C(=O)c2cccnc2)O3)cc1	x	x	x	-1	x	x
SMILES	NRP1-CendR mod	ATG4B inhibitor	MPTP block	F508del corr	SKN-1 inh	Rh123 counter
CCN(C(=S)Nc1ccc(Oc2ccccc2)cc1)c1ccccc1	1	1	91*	x	8	97*
CO[C@@H](C(=O)N(C)C[C@H]1OCc2ccccc2-c2c(n(C)c3ccccc23)C(=O)N([C@H](C)CO)C[C@@H]1C)c1ccccc1	x	x	x	-3	x	x
O=C(CSC1=NS(=O)(=O)c2cc(Cl)ccc2N1)c1ccc(Cl)cc1	12	-6	98*	1	7	88*
O=C(Nc1ccccc1)N1CC(=O)N2[C@H](C1)[C@H](c1ccc(C#CC3CC3)cc1)[C@@H]2CO	x	x	x	1	x	x
COc1cc(-c2coc3c(C(=O)NCc4ccc(N(C)C)cc4)cccc23)ccc1O	-4	x	0	1	7	x
N#C[C@@H]1[C@H](c2ccc(C#CCC3CCCC3)cc2)[C@H](CO)N1C(=O)CN1CCOCC1	x	x	x	0	x	x
